Among the data in the OligoGym collection are sensor-assay potency score (higher = more potent) values, retold here.
Also: reference of the scale not given here.

This test deals with LGALS7B. The test is described as follows: pooled miR-30 sensor sort-seq; sequence = guide strand. The following applies: shRNA.
Take TGAAGCCGTCGTCTGACGCGAT: the sensor-assay potency score (higher = more potent) was -0.633.

Consider TTTACATGGAACCTGCTGGCAT, for which the sensor-assay potency score (higher = more potent) is -0.552.

Sequence ATTGGGAGGAACCAAGCCGCGA gave a sensor-assay potency score (higher = more potent) of -1.73.
